Data on four molecules can be found in PubChem BioAssay (NCI).

SMILES strings stand for the structures. About 79,000 compounds went through this panel and 15% of them were active in at least one assay; those are over-represented in the sample as a whole. Unmarked numbers belong to inactive results. The source made the active and inactive calls. Cut-off read from the data, not from the text of the source: active = growth inhibition above about 70%; inactive = the rest.

The nature of assay [1]: NCI Yeast Anticancer Drug Screen. Data for the rad50 strain (AID 155).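 Note: 0% = growth of vehicle-only cultures of the same strain.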 The note with it: S. cerevisiae rad50 strain growth inhibition, hits give high values. The method, boiled down:
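Vehicle-treated cultures provide the reference for the growth inhibition reported for compound-exposed, repair-deficient yeast.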

A short description of assay [2]: NCI Yeast Anticancer Drug Screen. Data for the mec2-1 strain (AID 157). The note with it: S. cerevisiae mec2-1 strain, hits give high values. The method, boiled down: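 mec2-1 yeast strain, carrying an alteration in DNA damage repair or cell cycle control, was exposed to compounds; growth inhibition was measured relative to vehicle-treated controls.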
Assay [3] in a line: NCI Yeast Anticancer Drug Screen. Data for the sgs1 mgt1 strain (AID 161).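 Note: 0% = growth of cultures given vehicle only.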 The settings on record: S. cerevisiae sgs1 mgt1 strain, hits give high values. In a few lines:
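Percent growth inhibition was derived by comparing compound-exposed mutant yeast with vehicle-exposed cultures. The strain carries alterations in DNA damage repair.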

The nature of assay [4]: NCI Yeast Anticancer Drug Screen. Data for the cln2 rad14 strain (AID 165).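 Note: 0% = growth equal to vehicle treated cultures.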 The settings on record: S. cerevisiae cln2 rad14 strain, hits give high values. The method, boiled down:
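Yeast carrying cln2 and rad14 alterations (cell cycle control and DNA damage repair) were exposed to compounds. Growth inhibition was measured against vehicle-treated controls.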

Assay [5] can be described thus: NCI Yeast Anticancer Drug Screen. Data for the bub3 strain (AID 167). The note with it: S. cerevisiae bub3 mutant strain, hits give high values. The method, boiled down: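 Mutant yeast screening strain plus compound; vehicle-treated cultures serve as the 0% inhibition reference.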
Assay [6] can be described thus: NCI Yeast Anticancer Drug Screen. Data for the mlh1 rad18 strain (AID 175). The settings on record: S. cerevisiae mlh1 rad18 strain growth inhibition, hits give high values. The method, boiled down: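 Growth inhibition of the yeast strain was measured after compound exposure and expressed relative to vehicle-treated controls. The strain carries defined defects in DNA damage repair.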

[7] abbreviates: at 5.0 µM (retest, dose inferred, filed as 0.5).
Where [8] appears, read: at 50.0 µM (retest, dose inferred, filed as 5.0).

As for `Oc1ccc(C2SC(c3ccc(O)cc3)SC(c3ccc(O)cc3)S2)cc1` (configuration not stated), the growth inhibition is 14% in assay [1] (setting [7]); 98% (active) in assay [1] (setting [8]); 97.6% (active) in assay [1] (at 50.0 µM); -1% in assay [2] (setting [7]); 96% (active) in assay [2] (setting [8]); 99.3% (active) in assay [2] (at 50.0 µM). Further, the growth inhibition was -23% in assay [3] (setting [7]); 99% (active) in assay [3] (setting [8]); 99% (active) in assay [3] (at 50.0 µM); 23% in assay [4] (setting [7]); 98% (active) in assay [4] (setting [8]); 98.4% (active) in assay [4] (at 50.0 µM). The growth inhibition in assay [5] (setting [7]) is 30%; in assay [5] (setting [8]), 99% (active); in assay [5] (at 50.0 µM), 98.1% (active); in assay [6] (setting [7]), 35%; in assay [6] (setting [8]), 99% (active); in assay [6] (at 50.0 µM), 98.8% (active).
As for `O=c1cc(/C=C/c2ccccc2)cccc1O`, the growth inhibition was 79% (active) in assay [1] (setting [7]); 97% (active) in assay [1] (setting [8]); 97.8% (active) in assay [1] (at 50.0 µM); 90% (active) in assay [2] (setting [7]); 96% (active) in assay [2] (setting [8]); 98.2% (active) in assay [2] (at 50.0 µM). The growth inhibition in assay [3] (setting [7]) is 84% (active); in assay [3] (setting [8]), 99% (active); in assay [3] (at 50.0 µM), 98.5% (active); in assay [4] (setting [7]), 56%; in assay [4] (setting [8]), 98% (active); in assay [4] (at 50.0 µM), 96.9% (active). Moreover, the growth inhibition in assay [5] (setting [7]) is 97% (active); in assay [5] (setting [8]), 93% (active); in assay [5] (at 50.0 µM), 97.5% (active); in assay [6] (setting [7]), 58%; in assay [6] (setting [8]), 98% (active); in assay [6] (at 50.0 µM), 97.9% (active).
As to `CC1(C)N([O-])[N+](=O)C1(Br)c1ccccc1` (configuration not stated), the growth inhibition in assay [1] (setting [7]) is 22%; in assay [1] (setting [8]) it was 99% (active); in assay [1] (at 50.0 µM), 86.7% (active); in assay [2] (setting [7]), 17%; in assay [2] (setting [8]) it was 100% (active); in assay [2] (at 50.0 µM), 93.8% (active). Also, the growth inhibition in assay [3] (setting [7]) is -6%; in assay [3] (setting [8]), 95% (active); in assay [3] (at 50.0 µM), 92.6% (active); in assay [4] (setting [7]), 8%; in assay [4] (setting [8]), 64%; in assay [4] (at 50.0 µM), 90.2% (active). Besides, the growth inhibition is -24% in assay [5] (setting [7]); 96% (active) in assay [5] (setting [8]); 87.5% (active) in assay [5] (at 50.0 µM); 25% in assay [6] (setting [7]); 99% (active) in assay [6] (setting [8]); 84.5% (active) in assay [6] (at 50.0 µM).
Regarding `O=C1C=CC(=O)c2ccc(=O)ccc21`, the growth inhibition in assay [1] (setting [7]) was 38%; in assay [1] (setting [8]), 99% (active); in assay [1] (at 50.0 µM), 22.6%; in assay [2] (setting [7]) it was 25%; in assay [2] (setting [8]), 99% (active); in assay [2] (at 50.0 µM), -1.45%. Further, the growth inhibition in assay [3] (setting [7]) was 38%; in assay [3] (setting [8]) it was 99% (active); in assay [3] (at 50.0 µM), 25.9%; in assay [4] (setting [7]), 20%; in assay [4] (setting [8]), 98% (active); in assay [4] (at 50.0 µM), 28.4%. Moreover, the growth inhibition in assay [5] (setting [7]) is 27%; in assay [5] (setting [8]), 99% (active); in assay [5] (at 50.0 µM), -1.35%; in assay [6] (setting [7]), 71% (active); in assay [6] (setting [8]), 98% (active); in assay [6] (at 50.0 µM) it was 51.2%.
